# Source: PubChem BioAssay (NCI)
# The panel holds about 83,000 compounds, 20% with a hit somewhere; the sample as a whole holds those more often.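 Plates (96-well) were seeded with cells, treated with compound at one concentration, and incubated for 48 hours before percent growth was determined.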 Unmarked numbers belong to inactive results. Calls of active or inactive are those of the source. Rule for the calls: active = growth percent below 10; inactive = the rest.
# Tests used:
# Test in all cases: NCI-60 one-dose screen, 48 h (100 = growth as untreated, 0 = no growth, -100 = all killed)
# Conditions in all cases: 10 µM unless noted
# [1] = test system: NCI-H23 lung
# [2] = test system: NCI-H226 lung
# [3] = test system: NCI-H322M lung
# [4] = test system: HOP-62 NSCLC
# [5] = test system: NCI-H460 lung
# [6] = test system: NCI-H522 lung
# [7] = test system: A549/ATCC NSCLC
# [8] = test system: 786-0 renal
# [9] = test system: COLO 205 colon
# [10] = test system: DU-145 prostate
# [11] = test system: K-562 leukemia
# [12] = test system: MALME-3M melanoma
# [13] = test system: MDA-MB-231 breast
# [14] = test system: RXF 393 renal
# [15] = test system: SF-268 CNS
# [16] = test system: SF-295 CNS
# [17] = test system: SF-539 CNS
# [18] = test system: UACC-257 melanoma
# [19] = test system: M14 melanoma
# [20] = test system: HOP-92 NSCLC
SMILES,growth [1] [%],growth [2] [%],growth [3] [%],growth [4] [%],growth [5] [%],growth [6],growth [7] [%],growth [8],growth [9],growth [10] [%],growth [11],growth [12],growth [13] [%],growth [14],growth [15] [%],growth [16],growth [17],growth [18],growth [19],growth [20] [%]
CCc1cc2c(cc1Cl)nc1c(=O)[nH]c(=O)nc-1n2CCOCC(C)C,67.7,39.4,54.9,100,49.3,55.6%,67.1,70.3%,21.3%,95,42.1%,2.24% (active),55.8,80.5%,80,60%,79.3%,36.6%,49.4%,
O=S(=O)(NCCCNc1nccc(-c2[nH]c(-c3ccccc3)nc2-c2ccc(F)c(O)c2)n1)c1ccc(C(F)(F)F)cc1,70.7,48.5,95.4,62.3,16.3,18.8%,41.7,48%,88.3%,79.9,9.88% (active),-5.99% (active),67.1,24.5%,54,31.3%,31.1%,24.6%,3.88% (active),
O=C1C(SCc2ccccc2)=C(Cl)CN1c1ccc(Cl)cc1,80.5,99,98.2,109,106,-59.6% (active),101,103%,119%,49.5,52.9%,103%,101,107%,108,102%,97.9%,97.2%,78%,
NC(N)=NS(=O)(=O)c1ccc(N=Nc2c(N)nn(-c3ccc([N+](=O)[O-])cc3[N+](=O)[O-])c2N)cc1,98.1,93.3,92.9,104,107,97.2%,103,103%,106%,107,87.4%,106%,102,89%,100,108%,95%,103%,102%,
Cc1ccc(S(=O)(=O)NCCCNc2nc(Nc3ccc(N4CCN(C)CC4)cc3)nc3ccsc23)cc1,75.6,117,52.7,97.1,18.5,-5.6% (active),37.1,-26.7% (active),-32.9% (active),42.7,13.3%,-87.9% (active),23,-59.3% (active),42,-41.6% (active),-80.8% (active),-73.2% (active),-69.6% (active),
C/C(=N/N)c1nnn(-c2ccc(Br)cc2)c1C,99.6,91.5,95.7,93.7,102,91.5%,99.4,103%,115%,108,91.2%,102%,101,103%,97.8,94.2%,93.1%,105%,105%,93.4
N#Cc1c(-c2cccs2)cc(-c2cnccn2)nc1SCC(=O)N/N=C/c1cccs1,56.6,68.9,73.1,38.8,20.8,73.1%,19.4,16.6%,53.5%,37.3,63.2%,39.2%,40.3,-1.38% (active),53.7,48.8%,9.8% (active),53.9%,57.4%,
CCOP(=O)(OCC)OC[C@]12CCC(C)(C)C[C@H]1C1=CC[C@@H]3[C@@]4(C)CC[C@H](OP(=O)(OCC)OCC)C(C)(C)[C@@H]4CC[C@@]3(C)[C@]1(C)CC2,53.9,66.1,83.7,82.9,51.3,51.5%,44.3,66.3%,66.6%,83.1,28.9%,62.6%,50.2,74.9%,73.1,51.8%,66.9%,55%,51.9%,
